# LmPK inhibitor – qHTS Assay for Inhibitors of Leishmania Mexicana Pyruvate Kinase (LmPK); 0.37% of 290,000 active; purified LmPK, Kinase-Glo ATP luminescence, 1 h; Q27686; Potency, µM (doses to about 57.5 µM), actives largely listed as inhibitors
#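 Screened at intermediate enzyme activity to detect both inhibitors and activators: LmPK at 0.1 nM, with a 0.5 nM enzyme column as activation reference. PEP 0.5 mM, ADP 0.1 mM; ATP detected by luminescence after 1 h.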
# SARS PLpro yeast-1 – qHTS of Yeast-based Assay for SARS-CoV PLP; 0.19% of 330,000 active; Potency, µM (highest dose often 32.9 µM), hits mostly activators; AID 485353, 2010; S. cerevisiae expressing SARS-CoV PLpro, growth rescue; calls by dose curve; note: nearly all actives have a fitted effect of over 55% in size
# Giardia FBPA inh – qHTS Assay for Inhibitors of Fructose-1,6-bisphosphate Aldolase from Giardia Lamblia; A8B2U2; purified Giardia FBPA; Potency, µM (series often up to 59.6 µM), usual class: inhibitors; 0.71% of 290,000 active; note: nearly all actives have a fitted effect of over 55% in size
# Target sequence (A8B2U2 whole entry, looked up): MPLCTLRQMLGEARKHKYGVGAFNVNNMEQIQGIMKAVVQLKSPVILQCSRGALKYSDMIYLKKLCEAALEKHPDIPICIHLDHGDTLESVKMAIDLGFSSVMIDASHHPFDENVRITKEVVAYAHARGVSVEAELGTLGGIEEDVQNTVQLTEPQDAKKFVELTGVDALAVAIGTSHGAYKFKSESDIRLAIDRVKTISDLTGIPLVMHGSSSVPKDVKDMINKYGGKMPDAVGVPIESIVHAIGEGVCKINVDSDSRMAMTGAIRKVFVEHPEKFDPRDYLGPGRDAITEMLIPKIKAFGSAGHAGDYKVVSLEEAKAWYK
#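 Giardia FBPA (40 nM reagent) was preincubated 10 min at RT with compound (up to 57.5 uM final), then substrate plus GAPDH/TPI/NAD/arsenate coupling system with diaphorase/resazurin was added; resorufin fluorescence (525/598 nm) was read after 20 min.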
# RE007 growth inh – qHTS Assay for Inhibitors of the HIV-1 protein Vpr; AID 651644, 2012; S. pombe RE007 Vpr strain, BacTiter-Glo ATP luminescence, 24 h; Potency, µM (doses to about 92.2 µM), actives largely listed as inhibitors; 0.21% of 360,000 active; active = well fitted falling curve with a large enough effect; inconclusive = small, poorly fitted or top-dose-only effect; inactive = no such curve, though single readings can be large or run the other way; note: nearly all actives have a fitted effect of over 50% in size
#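 Fission yeast RE007 carrying one integrated HIV-1 vpr copy, seeded at OD 0.01 in PMG+AL medium with 23 nL pinned compound. Grown 24 h at 30 degrees; viability read by BacTiter-Glo luminescence after 5 min.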
# Tb PYK inh – qHTS of Trypanosoma Brucei Inhibitors | TbPYK enzyme, Kinase-Glo Plus ATP luminescence, 45 min | Potency, µM (highest dose often 76.8 µM), actives largely listed as inhibitors | pyruvate kinase (Trypanosoma brucei), Q57TT1 | AID 624173, 2012 | 0.12% of 410,000 active; note: nearly all actives have a fitted effect of over 50% in size
#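 Activity of T. brucei pyruvate kinase was followed by Kinase-Glo Plus luminescence after the enzyme reacted 45 min at room temperature with 130 uM ADP (final) and substrate. Test compounds were added before ADP at multiple concentrations.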
# SARS PLpro yeast-2 – qHTS of Yeast-based Assay for SARS-CoV PLP: Hit Validation | shares compounds with SARS PLpro yeast-1 | yeast expressing SARS-CoV PLpro, growth phenotype rescue | calls only | 19% of 1,000 active | AID 652038, 2013; call rule not given here
# Hits are given with their value; – = inactive; ? = inconclusive; · = no result shown; + = active, no number; [ ] = remark or other dose. In the library only some 1.1% were active in any assay of this set; here they are far more common. Unless noted, calls come from the whole dose curve; as a rule, active = well fitted curve in the direction sought with a large enough effect; inconclusive = small, poorly fitted or top-dose-only effect, or another doubt; inactive = no such curve, though single readings can be large; an effect the other way counts as inactive or inconclusive.
SMILES,LmPK inhibitor,SARS PLpro yeast-1,Giardia FBPA inh,RE007 growth inh,Tb PYK inh,SARS PLpro yeast-2
Cc1ccc(S(=O)(=O)C(CNS(=O)(=O)c2ccc(F)c(C(F)(F)F)c2)c2ccco2)cc1 (stereo unspecified),·,·,·,·,–,·
Nc1nonc1C(=O)N/N=C/c1cc(Br)ccc1O,–,?,–,–,–,+
Cc1cccc(C(=O)NC(=O)Nc2ccc(-c3cc(C(F)(F)F)nn3-c3ccccc3)cc2)c1,·,·,·,·,–,·
Cc1ccc(C2N3CCCN23)cc1 (stereo unspecified),–,–,–,–,–,·
COc1cc(/C=N/n2c(SC)nnc(C(C)(C)C)c2=O)ccc1O,–,15.8µM,–,–,–,–
O=C(O)c1cc(C2CC2)nn1-c1ccccc1,–,?,–,–,–,–
CCOC(=O)c1c(C)[nH]c(N=Nc2ccc(C)cc2)c1C,–,–,–,–,–,·
CCc1nn2c(=O)cc(COC(=O)c3cccc(NC(=O)c4ccccc4Cl)c3)nc2s1,·,·,·,·,–,·
CC(=O)c1cc(NC(=O)c2ccccc2)c(=O)oc1C,–,–,–,–,–,·
NC(=S)N/N=C/c1ccc(/C=N/NC(N)=S)cc1,–,–,–,–,–,·
CCc1ccc(NC(=O)c2ccc(OC)c([N+](=O)[O-])c2)cc1,–,?,–,–,–,–
COc1ccc(C)cc1S(=O)(=O)Nc1ccc(F)cc1,–,?,–,–,–,–
CNCCCN1c2ccccc2CCc2ccccc21,–,18µM,–,–,–,–
Cc1ccc2[nH]c(=S)cc(C)c2c1,–,22µM,–,–,–,+
CCCCNc1nc2c(S(=O)(=O)c3ccc(C)cc3)nnn2c2ccsc12,·,·,·,·,–,·
O=C(COC(=O)c1ccccc1Cl)NC1CCCCCC1,·,–,·,–,–,·
Cc1ccc2nc(Nc3nc(CSc4nnnn4-c4ccccc4)cc(=O)[nH]3)nc(C)c2c1,–,?,–,–[3.69 µM],·,–
CCOC(=O)c1[nH]c2ccc(Cl)cc2c1NC(=O)c1nonc1C,–,?,–,–,–,+
CCOc1ccc(CNC(=O)C2CCN(S(=O)(=O)c3cn(C)cn3)CC2)cc1,·,·,·,·,–,·
C/C=C/c1ccc(OCCCNC(C)CC)c(OC)c1 (stereo unspecified),–,22µM,?,–,–,–
CCOC(=O)c1[nH]cnc1C(=O)N1CCN(C(=O)OC(C)(C)C)CC1,·,?,·,–,–,?
Cc1ccc(Cl)cc1N1CCN(C(=O)c2cc(S(=O)(=O)N3CCCCCC3)cn2C)CC1,·,·,·,·,–,·
Cc1ccc(C2/C(=C(/O)c3ccccc3)C(=O)C(=O)N2CCN2CCOCC2)o1 (stereo unspecified),–,–,–,–,–,·
COc1cc(-c2noc(-c3nnn(-c4ccc(Cl)cc4)c3C)n2)cc(OC)c1OC,·,·,·,·,–,·
Nc1ncnc2c1ncn2[C@@H]1O[C@H](COP(=O)(O)O)[C@@H](O)[C@@H]1O,·,·,–,·,·,·
SMILES,LmPK inhibitor,SARS PLpro yeast-1,Giardia FBPA inh,RE007 growth inh,Tb PYK inh,SARS PLpro yeast-2
O=C(NC1CCCC1)c1ccc2c(c1)N(Cc1c(F)cccc1Cl)C(=O)c1ccccc1S2,·,·,·,·,–,·
c1ccc2c(C3=NNC(=NC4CC4)SC3)c[nH]c2c1,–,–,–,–,–,·
CC1=C(C(=O)N2CCc3ccccc32)C2(CCC(C)CC2)OC1=O (stereo unspecified),–,?,–,–[3.69 µM],·,–
CC(C)CC(=O)N1CCN(Cc2cccc(F)c2)CC1,–,–,?,–,–,·
COc1ccc(C[C@@H](NS(=O)(=O)c2ccc(C(=O)O)cc2)C(=O)O)cc1,·,–,–,·,·,·
NC(=O)N/N=C\c1cc(Br)ccc1O,–,–,–,–,–,·
c1cncc(-c2ccc3ncnc(NCc4ccc5c(c4)OCO5)c3c2)c1,·,–,·,·,–,–
Cc1cccc2sc(NNC(=O)c3ccc(S(=O)(=O)N4CC(C)CC(C)C4)cc3)nc12 (stereo unspecified),–,4µM,?,–,–,+
c1cc2c(cc1[C@H]1OC[C@H]3[C@@H]1CO[C@H]3c1ccc3c(c1)OCO3)OCO2,·,?,·,–,–,–
Cc1ccc(CNC(=O)/C=C/c2ccc(Br)o2)cc1,–,·,–,–,–,–
O=C(Cn1ncc2c([nH]c3ccccc32)c1=O)NCCCN1CCN(c2ccc(F)cc2)CC1,·,·,·,·,–,·
O=C1c2ccccc2-c2nc3ccccc3cc21,?,–,–,–,–,·
CN(C)c1ccc(/C=C/c2ccc3ccccc3n2)cc1,?,–,–,?,?,·
N#Cc1c(-n2ncnc2-c2ccc(Br)cc2)sc2c1CCCCC2,·,·,·,·,–,·
CCNc1ccccc(-c2ccc3ccccc3n2)c1=O,–,11.2µM,?,–,–,–
CCOC(=O)N1CCN(CC(O)COCc2ccccc2)CC1 (stereo unspecified),–,?,–,–,–,–
O=C(NCc1ccco1)c1ccc(Cl)c(S(=O)(=O)N2CCc3ccccc32)c1,–,?,–,–,–,–
CCOc1ccc(NC(=O)CCCOc2cc(=O)n(C)c3ccccc23)cc1,–,?,–,–,–,+
Cc1ccccc1NC(=O)C1(C)Cc2ccccc2C(=O)O1 (stereo unspecified),–,?,–,–,–,?
CC(C)(C)c1nnc(N/N=C/c2cc(Br)ccc2O)n(N)c1=O,–,·,–,?,–,–
CN(C)/C=C/C(=O)c1ccc(OCCN(C)c2ccccn2)cc1,–,–,–,·,–,·
O=C1c2ccccc2-c2n[nH]c3cccc1c23,·,·,–,–,–,·
COc1ccc(C2OC(=O)c3ccccc3S2)cc1 (stereo unspecified),–,?,–,–,–,–
CCn1c(-c2ccccc2O)n[nH]c1=S,–,–,–,–,?,·
CC(C)C(=O)Nc1cccc(C(=O)Nc2nnc(C(C)(C)C)s2)c1,–,?,–,–,–,–
